Results published in PubChem BioAssay (Tox21).
Inconclusive results are not listed. Values without a mark were called inactive. Calls follow the shape of the dose curve; as a rule, active = well fitted cell-killing curve with a large enough effect in the repeat runs; inconclusive = weak or mixed curves, or effect the other way; inactive = flat fitted curve, though single readings scatter. Where a SMILES comes first, the peptide text is derived from it.

Experiment: qHTS RealTime-Glo MT Cell Viability Assay in HepG2 cells - 0 hour (AID 1224889); also: nearly all actives have a fitted effect of over 50% in size
Details: RealTime-Glo luminescence; series mostly up to 76.8 µM; activity change, negative = cytotoxicity: at the top concentration
From the text: U.S. Tox21 Program National Center for Advancing Translational Sciences [NCATS] NIH Chemical Genomics Center [NCGC] U.S. Environmental Protection Agency [EPA] National Institutes of Environmental Health Sciences [NIEHS] National Toxicology Program [NTP] U.S. Food and Drug Administration [FDA] Tox21 Assay Overview: Measure of cell viability is critical in the cell-base assay. Analysis of cell viability is necessary for the characterization of cell responses to cytotoxic drugs and environmental stress. A RealTime-Glo MT Cell Viability Assay to monitor cell viability in real time of continues cell culture during 40 hours of compound treatment was used to screen Tox21 10K library compounds in HepG2 cells. The RealTime-Glo MT Cell Viability Assay is a nonlytic, homogeneous, bioluminescent method to measure cell viability in real time using a simple, plate-based method. The assay involves adding NanoLuc luciferase and a cell-permeant prosubstrate to cells in culture. Viable cells reduce the proprietary prosubstrate to generate a substrate for NanoLuc luciferase. This substrate diffuses from cells into the surrounding culture medium, where it is rapidly used by the NanoLuc Enzyme to produce a luminescent signal. The signal correlates with the number of viable cells, making the assay well suited for cytotoxicity studies.
Tox21 Assay Protocol Summary: The mixture of HepG2 cell suspension and reagents were dispensed at 600cells/6 ul/well in 1536-well tissue culture treated black solid bottom plates using a Multidrop dispenser. After the assay plates were incubated at a 37 C/5% CO2 incubator for 5 hours, 23 nL of compounds dissolved in DMSO, positive and negative controls was transferred to the assay plate by a pintool work station. The plates were incubated at 37 C for 40 hours. The luminescence intensity were measured at 0h, 8h, 16h, 24h, 32h and 40h time points using ViewLux plate reader during compound treatment.
% is scaled to controls: 0 for no effect and ±100 for the full control effect.

Row | SMILES | activity change, negative = cytotoxicity
1 | COP(=O)(O)OP(=O)(O)OC | -0.427%
2 | OC[C@H]1O[C@@H](O[C@@H]2[C@@H](CO)O[C@](O)(CO)[C@H]2O)[C@H](O)[C@@H](O)[C@H]1O | -1.35% [at 35.3 µM]
3 | O=C(O)CNC(=O)CNC(=O)CNC(=O)CSC(=O)c1ccccc1 | 1.5% [at 35.3 µM]
4 | CCCCOCCOC(=O)COc1ccc(Cl)cc1Cl | 1.92%
5 | CCCCCCCCCCCCCCCCCCOCCO | 2.77% [at 15.8 µM]
6 | CC(C)NC(=O)c1ccc(C=O)cc1 | 2.75% [at 35.3 µM]
7 | CC1=C(O)C(=O)C(C)O1 (stereo not given) | 1.14%
8 | CC(C)OC(=O)CCC(=O)OC(C)C | -3.47%
9 | OC[C@@H](O)C(O)[C@@H](O)CO (stereo not given in full) | -0.592%
10 | CC(=O)c1cc(C)oc1C | -2.2%
11 | Cc1ccc(N)cc1S(=O)(=O)O | -1.46%
12 | CCC(=O)Oc1ccc2c(c1)CC[C@@H]1[C@@H]2CC[C@@]2(C)[C@H]1C[C@@H](OC(=O)CC)[C@@H]2OC(=O)CC | -7.75% [at 35.3 µM]
13 | CC1(C)Cc2cccc(N)c2O1 | -0.54%
14 | O=C1CCCCO1 | -0.127%
15 | CCc1occc(=O)c1O | 14.3%
16 | OCC1CCC(CO)CC1 (stereo not given) | -1.19%
17 | Cc1ncc([N+](=O)[O-])n1CC(C)O (stereo not given) | 1.29% [at 35.3 µM]
18 | CO[Si](CCCn1c(=O)n(CCC[Si](OC)(OC)OC)c(=O)n(CCC[Si](OC)(OC)OC)c1=O)(OC)OC | 2.24% [at 35.3 µM]
19 | COc1cc2c(cc1OC)C(=O)C(CC1CCN(Cc3ccccc3)CC1)C2 (stereo not given) | -5.11% [at 35.3 µM]
20 | C=CCSSCCC | 0.424%

Row | SMILES | activity change, negative = cytotoxicity
21 | CC1(C)[C@H]2CC[C@](C)(C2)[C@H]1O | -4.86%
22 | CC(=O)CCC1=C(C)CCCC1(C)C | -8.22%
23 | O=C(O)c1cc2ccccc2nc1C(=O)O | -1.48%
24 | Cn1c(=O)c2c(ncn2CCO)n(C)c1=O | -9.57% [at 35.3 µM]
25 | N[C@@H](CSCCCO)C(=O)O | -0.41% [at 15.8 µM]
26 | CC(=O)CC(=O)Nc1ccc(C)cc1C | 0.186%
27 | N#Cc1cscn1 | 3.22%
28 | CC(=O)N[C@@H](CO)C(=O)N[C@@H](CC(=O)O)C(=O)N[C@@H](CCCCN)C(=O)N1CCC[C@H]1C(=O)O (Ac-SDKP-OH) | -1.77% [at 35.3 µM]
29 | CC(=O)C(C)O (stereo not given) | 6.01%
30 | Cc1ccccc1C(N)=O | 2.6%
31 | O=C(O)CSCC(=O)NC1CCSC1=O (stereo not given) | 4.03% [at 35.3 µM]
32 | c1ccc2cnccc2c1 | 6.52%
33 | OCC1(CO)COCOC1 | 8.31%
34 | C=CCOC(=O)CCCCCC | -0.893%
35 | CC(C)=CCC[C@@](C)(O)[C@H]1CC=C(C)CC1 | -8.25% [at 35.3 µM]
36 | COc1cc(OC)nc(O[C@H](C(=O)O)C(OC)(c2ccccc2)c2ccccc2)n1 | -6.61% [at 35.3 µM]
37 | OC1OCCOC1O (stereo not given) | 9.77%
38 | CCOc1cccc(N)c1 | 2.43%
39 | C=CCCCCCCCCC(=O)OCCCC | 7.23%
40 | CC(C)Cn1cnc2c1c(=O)n(C)c(=O)n2C | 0.864% [at 35.3 µM]
